A selection: hits, their analogues and other compounds. The true share with any hit is near 4.9%.
TIM10 inh = growth inhibitors of TIM10 yeast strain | S. cerevisiae TIM10 strain growth, BacTiter-Glo luminescence, 24 h | inhibition, % at 10 µM | hit rate 1.4% among 330,000 | AID 463195;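 active = inhibition of 40% or more at the single tested concentration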;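 note: wild-type TIM10 isogenic control strain grown at permissive 25 °C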
NALP3 yeast inh = inhibitors of NALP3 inflammasome in yeast. Yeast reconstituted NLRP3/ASC/caspase-1, beta-gal luminescence, 24 h. inhibition, % at 10 µM. hit rate 0.39% among 330,000;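 active = inhibition of 50% or more; inactive = inhibition below 50%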;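 note: plate controls were induced DMSO wells for no effect and uninduced yeast grown without galactose for full effect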
tim10-1 inh = inhibits growth of tim10-1 mutant yeast; AID 463190; hit rate 2.2% among 330,000; S. cerevisiae tim10-1 ts strain growth, BacTiter-Glo, 24 h; inhibition, % at 20 µM;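 active = inhibition of at least 40%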;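 note: mutant grown at 25 °C; 0% = DMSO wells with yeast and 100% = wells holding no yeast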
SKKanGAS inh = blocks kanamycin growth of S. pyogenes SKKanGAS strain. hit rate 1.3% among 300,000. inhibition, % at 7.5 µM. AID 1662. BacTiter-Glo, 6 h;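 active = mean replicate score, as percent of positive control median, at least 50; inconclusive = mean below 50 but one replicate at or above 50; inactive = mean and every replicate below 50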;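 note: strain carries kanamycin resistance gene driven by streptokinase promoter and grows in 40 µg/ml kanamycin; loss of luminescence reflects streptokinase promoter inhibition or plain growth inhibition; 0% = median of DMSO wells and 100% = positive control at its reference dose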
tim23-1 inh = inhibits growth of tim23-1 mutant yeast; S. cerevisiae tim23-1 growth, BacTiter-Glo luminescence, 24 h; hit rate 1.3% among 330,000; inhibition, % at 20 µM; AID 463212;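 active = growth inhibition of the mutant yeast at or above 50%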;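 note: temperature-sensitive mutant grown at 25 °C; plate controls were DMSO-treated mutant yeast for no effect and medium wells lacking yeast for full effect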
NALP1 inh = blocks the NALP1 inflammasome reconstituted in yeast; S. cerevisiae NALP1/ASC/caspase-1 growth, X-gal OD620, 72 h; hit rate 0.61% among 280,000; AID 2071; inhibition, % at 10 µM; in the data active = inhibition mostly above about 24%, no sharp cut-off; inactive = mostly below about 32%
tim10-1 confirm = tim10-1 yeast growth inhibition, confirmed. shares compounds with tim10-1 inh. inhibition, % at 20 µM. AID 463213. S. cerevisiae tim10-1 ts strain growth, BacTiter-Glo, 24 h. hit rate 56% among 7,400;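 active = inhibition of yeast growth at or above a set limit in either of two repeat tests at 20 µM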;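 note: tim10-1 mutant grown at permissive 25 °C to find synthetic lethal compounds; 0% = DMSO yeast wells and 100% = medium wells without yeast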
Starred values were filed as active, the others as inactive; ? = inconclusive; · = no result shown.

SMILES	TIM10 inh	NALP3 yeast inh	tim10-1 inh	SKKanGAS inh	tim23-1 inh	NALP1 inh	tim10-1 confirm
Cc1ccc(C)c(N2CCN(C(=O)CCC(=O)Nc3nnc(C(F)(F)F)s3)CC2)c1	14.9	-7.7	54.6*	8.5	36.3	8.8	18.4
CC(C)(C)C1CCc2c(C(=O)N/N=C/c3cccs3)csc2C1 (stereo not given)	32.8	12.1	46.7*	20.4	37.2	4.4	31.9*
Cc1ccc(S(=O)(=O)NCc2ccccc2)cc1	9.3	3.3	26.8	-1.8	26.8	23.7	·
O=C(NCCS(=O)(=O)N1CCN(c2ccc(F)cc2)CC1)C12CC3CC(CC(C3)C1)C2	32.6	7.2	41.5*	-1.4	45.2	·	22.1
c1ccc2cc(CNCc3cccc4ccccc34)ccc2c1	13.2	23.0	14.3	-2.8	3.2	1.0	·
CN(C)S(=O)(=O)c1cccc(NC(=O)CCCC2CCCCC2)c1	17.4	-5.4	40.6*	-1.5	27.0	7.5	24.8
CC1=NOC(=O)/C1=C/c1ccc2c(c1)OCO2	-1.8	-9.0	-8.2	-3.6	23.4	10.5	·
Cc1nn(C(C)(C)C)c(OC(=O)c2ccc3c(c2)OCO3)c1S(=O)(=O)c1ccccc1	30.6	28.2	45.5*	-2.3	42.8	1.2	35.0*
O=C(NC(=S)Nc1ccccc1N1CCCC1)c1ccc([N+](=O)[O-])cc1	34.3	21.1	56.8*	5.8	48.6	5.6	42.5*
O=C(COC(=O)CCC(=O)N1CCOCC1)Nc1ccc(Br)cc1Br	-2.5	8.8	-5.8	·	8.4	·	·
CCOC(=O)C1=C(C)N=c2s/c(=C\c3cccc(OCC(=O)O)c3)c(=O)n2C1c1ccccc1OC (stereo not given)	17.4	20.7	15.4	10.3	15.5	18.9	·
O=C(c1ccc(Cl)cc1)c1cnc(-c2ccccc2)s1	·	·	·	·	·	0.8	·
COCC(=O)N1CCC(Oc2ccc(C(=O)N3CCN(C)C[C@@H]3C(C)C)cc2)CC1	-4.0	8.6	-6.1	-1.0	-8.3	4.4	·
N#CCC1c2ccccc2CCN1C(=O)Nc1ccc(C(F)(F)F)cc1 (stereo not given)	33.9	-4.0	46.4*	1.7	37.3	39.4	40.8*
Cc1[nH]c2ccccc2c1C=NNC(=O)c1cc(-c2cccnc2)nc2ccccc12	10.1	-0.1	-0.2	·	5.7	·	·
CCOC(=O)c1csc(N/N=C2\CCCc3ccccc32)n1	25.7	-19.7	48.4*	49.9*	41.5	2.2	20.6
O=S(=O)(CCN1CCN(C(c2ccccc2)c2ccccc2)CC1)C(F)(F)F	31.2	16.1	40.6*	0.5	26.0	-2.9	32.5*
CCN(CC)S(=O)(=O)c1ccc(NC(=O)Cc2cccs2)cc1	3.7	15.3	45.1*	-13.2	26.0	-9.5	20.8
O=C(Nc1nc2ccccc2[nH]1)C12CC3CC(CC(C3)C1)C2	13.3	24.7	32.3	21.2	25.4	14.5	·
CCc1ccc(C(=O)COC(=O)CNC(=O)COc2ccccc2)cc1	16.3	10.3	41.6*	0.4	22.4	2.7	20.1
COc1ccc(Cn2cccc(NC(=O)Nc3cccc(OC)c3)c2=O)cc1	2.7	10.3	-9.2	-2.2	30.1	·	·
O=C(COC(=O)c1cccc(S(=O)(=O)N2CCc3ccccc3C2)c1)NCc1ccco1	1.0	19.2	40.9*	-4.0	2.8	-6.5	12.2
Cc1ccc(N2CN=C(c3ccccc3)NC2=S)cc1	3.6	26.4	43.9*	-0.1	23.0	21.0	0.8
CCN(CC)S(=O)(=O)c1cccc(C(=O)NNC(=O)C2=NN(c3ccccc3)C(=O)CC2)c1	-2.9	16.3	15.3	4.8	15.6	13.5	·
CCN1CCN(C(=O)c2cc(S(=O)(=O)N3CCCCC3)ccc2Cl)CC1	1.7	13.2	-22.7	0.0	-6.6	-1.3	·
SMILES	TIM10 inh	NALP3 yeast inh	tim10-1 inh	SKKanGAS inh	tim23-1 inh	NALP1 inh	tim10-1 confirm
COc1ccc2c(c1)CC/C(=C\c1ccc(OC)c(Cn3nc(C)cc3C)c1)C2=O	14.3	15.5	40.1*	16.7	13.1	4.1	10.9
Cc1cc(Cl)ccc1OCC(=O)Nc1nc(-c2cccnc2)cs1	-3.7	4.8	-7.5	-5.3	-10.4	-9.6	·
Cc1[nH]c2c(ccc3ccccc32)c1C1C(CCN)C1(C)C (stereo not given)	29.2	16.3	44.5*	9.4	48.5	19.4	32.5*
CCN(Cc1ccccc1)C(c1cccs1)c1nnnn1C1CCCCC1 (stereo not given)	18.7	12.3	28.7	-2.2	46.4	-0.2	·
CCCc1cc(C(=O)NNC(=S)NCc2ccccc2)cs1	34.0	15.1	44.5*	-5.4	16.6	20.4	29.1
Cc1cc(C)c(OCC(=O)Nc2ccc(S(=O)(=O)N3CCCC3)cc2)c(C)c1	26.8	15.5	40.7*	0.7	42.6	·	38.5*
CCOC(=O)c1sc(-c2ccc(Br)cc2)cc1N	37.9	-63.3	67.4*	-0.1	29.7	-6.2	58.2*
COc1ccc(S(=O)(=O)NN(C)c2ncc(C(F)(F)F)cc2Cl)cc1	7.3	3.1	40.3*	-4.0	15.1	-1.9	14.9
CC(C)C[C@@H](CSc1ccc(Br)cc1)N1CCN(C)CCC1=O	8.1	21.8	14.1	5.1	12.4	2.5	·
COc1ccc(C2SCC(=O)N2c2c(C)n(C)n(-c3ccccc3)c2=O)cc1 (stereo not given)	7.9	1.5	7.0	-1.1	8.2	6.3	·
CCc1ccccc1OCC(=O)Nc1cccc(S(=O)(=O)N2CCCC2)c1	15.4	-6.2	41.7*	·	30.2	·	26.5
C[C@@]12C(=O)Nc3ccccc3C(=O)N1[C@H]1c3cc(Br)ccc3OC[C@@H]1[C@@H]2c1ccccc1	6.1	17.1	33.6	·	49.0	·	·
O=C(/C=C/Nc1ccccc1Oc1ccccc1)c1ccco1	23.1	13.2	42.7*	0.8	28.7	2.1	15.7
O=C(COc1cccc(Br)c1)NN=C1c2ccccc2-c2ccccc21	11.0	-0.2	8.4	-14.2	5.7	30.4	·
N#Cc1ccccc1OCC(=O)Nc1cccc(S(=O)(=O)N2CCCC2)c1	10.4	8.1	14.1	·	25.6	·	·
CC(CNC(=O)CCc1nnc(CCC2CCCCC2)o1)c1ccccc1 (stereo not given)	22.9	12.2	40.0	-3.2	21.0	-4.1	33.5*
N/C(Cc1ccc([N+](=O)[O-])cc1)=N\OC(=O)c1ccco1	26.8	10.8	21.3	2.3	26.2	-7.2	·
COc1ccc(CN(Cc2ccccn2)C(=O)CN2C(=O)COc3ccccc32)cc1	14.1	1.8	26.4	-2.7	32.3	1.5	·
O=C(N/N=C/C(Br)=C/c1ccccc1)c1ccncc1	13.0	19.9	24.8	-7.4	27.7	18.4	·
COCCCNC(=O)C[C@H]1C[C@H](C(=O)N2CCOCC2)[C@@]2(C)c3[nH]c4cc(CCC(=O)N(C)C)ccc4c3CCN2C1=O	-6.8	·	12.3	·	30.5	·	·
CCOc1ccc(CSC(=N)N)cc1Cl	-4.3	5.1	7.6	2.6	5.8	2.7	·
CCOc1ccc(S(=O)(=O)Nc2cc(S(=O)(=O)N3CCOCC3)ccc2OC)cc1	5.4	6.8	9.0	·	15.0	·	·

From PubChem
